# According to PubChem BioAssay (Tox21):
# Where “and” joins values, the source holds several entries; their conditions need not be identical. Equal entries are not always repeated. Records with an inconclusive call do not appear. A call without a number means that no potency is given here. Calls of active or inactive are those of the source. Unless noted, calls come from the whole dose curve.
# Legend:
# [1] = Nuclear factor erythroid 2-related factor 2/antioxidant responsive element (Nrf2/ARE) small molecule agonists: qHTS cell viability counter screen in human keratinocytes (AID 1919968; active = well fitted curve in the direction sought with a large enough effect in the repeat runs; an effect the other way counts as inactive or inconclusive; note: nearly all actives have a fitted effect of over 55% in size; note: potency is the fitted concentration of half-maximal effect)
# Outline: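 Measured as CellTiter-Fluor fluorescence, this readout tracks cytotoxicity in the same wells as the ARE-luciferase screen. HaCaT reporter cells (1,500/well) received compounds after a 5 h pre-incubation and were exposed for 23 h.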
# [2] = Nuclear factor erythroid 2-related factor 2/antioxidant responsive element (Nrf2/ARE) small molecule agonists: luciferase reporter gene qHTS assay in human keratinocytes (AID 1919969); note: nearly all actives have a fitted effect of over 35% in size; note: potency is the fitted concentration of half-maximal effect
# [3] = molecular target: Gonadotropin-releasing hormone receptor (Homo sapiens) (UniProt P30968); assay: Human gonadotropin-releasing hormone receptor (GnRHR) small molecule agonists, calcium flux assay in GnRHR-HEK293 cells (AID 1920063); note: nearly all actives have a fitted effect of over 35% in size
# Outline: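 Fluorescence kinetics (480 nm excitation, 540 nm emission; 3 min, 1 s steps) report calcium mobilisation in human GnRHR-HEK293 cells in agonist mode. Dye incubation: 1 h, 37 C.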
# [4] = molecular target: KiSS-1 receptor (Homo sapiens) (UniProt Q969F8); assay: Human kisspeptin (KISS1R) small molecule agonists, calcium flux assay in KISS1R-HEK293 cells (AID 1920064; active = well fitted curve in the direction sought with a large enough effect in the repeat runs; an effect the other way counts as inactive or inconclusive)
# Outline: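 Measures KISS1R agonism through calcium-sensitive dye fluorescence in stably transfected HEK293 cells, read for 3 min after pin-tool compound delivery; 15-point titrations in triplicate.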
# [5] = G protein-coupled receptor (GPCR) small molecule agonists, calcium flux assay: HEK293 wild type cell line counter screen (AID 1920065)
# Outline: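 Readout: fluorescence at 480 nm excitation/540 nm emission, sampled at 1 s intervals for 3 min. Cells had been cultured 18 h, then dye-loaded 1 h at 37 C before compound or ATP addition.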
# [6] = p53 small molecule agonists, cell-based qHTS assay with human liver microsomes (AID 1963577)
# Outline: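 Cells carrying a p53-responsive bla reporter were rested 5 h (37 C, 5% CO2) before compound transfer. Human liver microsomes plus NADPH, 0.5 mg/mL final apiece, supplied metabolism during the 16 h 37 C exposure.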
# [7] = p53 small molecule agonists, cell-based qHTS assay with rat liver microsomes (AID 1963578)
# Outline: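 Fluorescence from a beta-lactamase reporter under a p53 response element was measured after cells had been incubated 16 h at 37 C with test compound and rat liver microsomes plus NADPH (0.5 mg/mL final each).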
# [8] = p53 small molecule agonists, cell-based qHTS assay with rat liver microsomes: qHTS cell viability counter screen (AID 1963580); note: nearly all actives have a fitted effect of over 45% in size; note: potency is the fitted concentration of half-maximal effect
# Outline: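 p53RE-bla HCT-116 cells (4,000/well) rested 5 h at 37 C, then given Tox21 compounds in DMSO with rat liver microsomes (0.5 mg/mL final) plus NADPH (0.5 mg/mL final) for 16 h at 37 C. Viability read by CellTiter-Glo luminescence after 30 min at room temperature.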
# [9] = p53 small molecule agonists, cell-based qHTS assay: qHTS cell viability counter screen (AID 1963581); note: nearly all actives have a fitted effect of over 45% in size
# Outline: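 In the same plates used for the p53 bla reporter, HCT-116 cells given compounds for 16 h at 37 C received CellTiter-Glo; luminescence was recorded 30 min later at room temperature.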
# [10] = p53 small molecule agonists, cell-based qHTS assay (AID 1963582; active = well fitted activation curve with a large enough effect in the signal ratio in the repeat runs, not every such curve was filed as active; the % refers to the signal ratio; note: potency is the fitted concentration of half-maximal effect)
# Outline: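 Compounds are pin-transferred in DMSO onto p53RE-bla cells and incubated 16 h at 37 C. The B/G FRET beta-lactamase substrate is then applied for 2 h at RT and fluorescence recorded.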
# [11] = molecular target: 5-hydroxytryptamine receptor 2A (Homo sapiens) (UniProt P28223); assay: 5-hydroxytryptamine receptor 2A (HTR2A) small molecule agonists, cell-based qHTS assay (AID 1963587); note: nearly all actives have a fitted effect of over 30% in size; note: potency is the fitted concentration of half-maximal effect
# Outline: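 HTR2A-CHO cells, plated 18 h at 37 C/5% CO2, dye-loaded 1 h at 37 C; compounds in DMSO added by pin tool (agonist mode). Intracellular calcium flux read as kinetic fluorescence on FDSS over 2 min at 1 s intervals.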
# [12] = molecular target: Muscarinic acetylcholine receptor M1 (Homo sapiens) (UniProt P11229); assay: Cholinergic receptor muscarinic 1 (CHRM1) small molecule antagonists, cell-based qHTS assay (AID 1963588); note: nearly all actives have a fitted effect of over 40% in size; note: potency is the fitted concentration of half-maximal effect
# Outline: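 CHRM1-CHO calcium-flux assay, antagonist mode. Cells were seeded 18 h, dye-loaded 1 h at 37 C and given compound for 5 min at RT, then acetylcholine was added at 50nM. FDSS fluorescence was read 3 min; 15 concentrations, three runs.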
# [13] = molecular target: Muscarinic acetylcholine receptor M1 (Homo sapiens) (UniProt P11229); assay: Cholinergic receptor muscarinic 1 (CHRM1) small molecule agonists, cell-based qHTS assay (AID 1963589); note: nearly all actives have a fitted effect of over 35% in size
# Outline: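 Each compound was tested at 15 concentrations across three independent runs on dye-loaded CHO cells stably expressing human CHRM1, reading intracellular calcium fluorescence kinetically at 1 sec intervals.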
# [14] = cAMP Responsive Elements (CRE) small molecule agonists, cell-based qHTS assay (AID 1963590)
# Outline: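 Cell line: CRE-bla HEK 293T; medium DMEM/10% dialyzed FBS/0.1 mM NEAA/1 mM pyruvate/25 mM HEPES; 3 h compound exposure; beta-lactamase FRET readout after 2 h substrate loading at RT.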
# [15] = cAMP Responsive Elements (CRE) small molecule antagonists, cell-based qHTS assay (AID 1963591; active = well fitted inhibition curve with a large enough effect in the signal ratio in the repeat runs, not every such curve was filed as active; the % refers to the signal ratio)
# Outline: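 Inhibition of NKH477-driven (0.25 uM final) CRE-beta-lactamase signal in HEK293T cells, 3 h compound exposure at 37 °C, detected by FRET substrate fluorescence.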
# [16] = molecular target: Beta-2 adrenergic receptor (Homo sapiens) (UniProt P07550); assay: Adrenergic beta2 receptor (ADRB2) small molecule antagonists, cell-based qHTS assay (AID 1963592); note: series mostly up to about 92 µM; nearly all actives have a fitted effect of over 50% in size
# Outline: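 Cells (CHO, stable ADRB2 overexpression) incubated 18-20hr at 37C; compounds added from DMSO; agonist mix (1nM isoproterenol, 100uM IBMX, 25uM Ro-20-1724) added; 0.5hr RT; d2-cAMP and anti-cAMP-cryptate added; 1hr RT; 665/615 nm read.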
# [17] = molecular target: D(2) dopamine receptor (Homo sapiens) (UniProt P14416); assay: Dopamine D2 receptor (DRD2) small molecule agonists, cell-based qHTS assay (AID 1963594); note: nearly all actives have a fitted effect of over 35% in size
# Outline: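 HEK293 cells stably expressing DRD2 were cultured 24 h at 37 C, then given Ro20-1724 (0.1 mM final) and compounds for 10 min at room temperature. NKH477 (200nM) was then added for 30 min. cAMP was read by HTRF.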
# [18] = molecular target: 5-hydroxytryptamine receptor 2A (Homo sapiens) (UniProt P28223); assay: 5-hydroxytryptamine receptor 2A (HTR2A) small molecule antagonists, cell-based qHTS assay (AID 1963586); note: nearly all actives have a fitted effect of over 45% in size; note: potency is the fitted concentration of half-maximal effect
# Outline: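 Antagonist-mode intracellular calcium assay: DOI (4 nM) added after 5 min compound pre-incubation at room temperature to dye-loaded HTR2A-CHO cells. Fluorescence followed for 3 min, sampled every second.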
# [19] = molecular target: D(2) dopamine receptor (Homo sapiens) (UniProt P14416); assay: Dopamine D2 receptor (DRD2) small molecule antagonists, cell-based qHTS assay (AID 1963595; active = well fitted inhibition curve with a large enough effect in the signal ratio in the repeat runs, with a control signal flat; the % refers to the signal ratio; note: potency is the fitted concentration of half-maximal effect)
# Outline: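 Cells were plated and grown for 24 h at 37 °C. Ro20-1724 (0.1 mM final) went in first, then compound for 10 min. NKH477 (200 nM) with quinpirole (12 nM) followed for 30 min at RT, then HTRF detection reagents for 1 h.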
# [20] = p53 small molecule agonists, cell-based qHTS assay with human liver microsomes: qHTS cell viability counter screen (AID 1963579); note: nearly all actives have a fitted effect of over 45% in size
# Outline: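 Seed p53RE-bla cells at 4,000 per well; incubate 5 h at 37 C; add compound, human liver microsomes and NADPH; incubate 16 h at 37 C; add CellTiter-Glo; after 30 min at room temperature, read luminescence.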
# Beta-2 adrenergic receptor (Homo sapiens), sequence (P07550 whole entry, looked up): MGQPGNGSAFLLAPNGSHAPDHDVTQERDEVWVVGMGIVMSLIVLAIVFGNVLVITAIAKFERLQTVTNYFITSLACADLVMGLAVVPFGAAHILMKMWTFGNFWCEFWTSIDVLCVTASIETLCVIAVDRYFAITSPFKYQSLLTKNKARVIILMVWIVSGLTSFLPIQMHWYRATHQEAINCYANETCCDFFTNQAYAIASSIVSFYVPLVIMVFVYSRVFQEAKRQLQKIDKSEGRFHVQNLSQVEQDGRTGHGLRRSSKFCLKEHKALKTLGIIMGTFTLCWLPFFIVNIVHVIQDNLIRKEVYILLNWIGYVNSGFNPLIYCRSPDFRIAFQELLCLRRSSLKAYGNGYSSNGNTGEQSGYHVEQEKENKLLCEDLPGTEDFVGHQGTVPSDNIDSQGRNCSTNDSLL
# D(2) dopamine receptor (Homo sapiens), sequence (P14416 whole entry, looked up): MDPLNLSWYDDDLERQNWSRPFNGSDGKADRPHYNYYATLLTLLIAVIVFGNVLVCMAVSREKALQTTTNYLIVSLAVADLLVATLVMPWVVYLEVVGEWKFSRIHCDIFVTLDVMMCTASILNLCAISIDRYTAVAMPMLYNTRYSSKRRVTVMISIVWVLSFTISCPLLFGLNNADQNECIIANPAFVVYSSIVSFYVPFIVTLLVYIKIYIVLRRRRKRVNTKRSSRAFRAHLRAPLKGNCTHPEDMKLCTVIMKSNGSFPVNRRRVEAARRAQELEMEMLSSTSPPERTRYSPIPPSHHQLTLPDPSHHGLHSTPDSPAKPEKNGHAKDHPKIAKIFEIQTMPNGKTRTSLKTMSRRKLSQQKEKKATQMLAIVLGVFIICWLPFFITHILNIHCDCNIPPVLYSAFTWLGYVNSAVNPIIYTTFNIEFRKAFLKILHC
# Muscarinic acetylcholine receptor M1 (Homo sapiens), sequence (P11229 whole entry, looked up): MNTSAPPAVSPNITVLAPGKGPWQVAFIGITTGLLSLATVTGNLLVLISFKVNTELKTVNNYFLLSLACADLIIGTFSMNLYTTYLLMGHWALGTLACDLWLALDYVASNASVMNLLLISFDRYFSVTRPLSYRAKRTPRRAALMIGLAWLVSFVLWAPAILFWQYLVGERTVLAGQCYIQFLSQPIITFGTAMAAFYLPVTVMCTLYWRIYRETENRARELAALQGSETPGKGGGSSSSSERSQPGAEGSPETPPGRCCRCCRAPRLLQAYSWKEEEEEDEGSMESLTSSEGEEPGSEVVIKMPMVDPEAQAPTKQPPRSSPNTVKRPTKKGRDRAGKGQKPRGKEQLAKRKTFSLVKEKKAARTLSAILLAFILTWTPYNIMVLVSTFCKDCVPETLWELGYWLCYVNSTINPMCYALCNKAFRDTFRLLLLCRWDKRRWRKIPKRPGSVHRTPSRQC
# KiSS-1 receptor (Homo sapiens), sequence (Q969F8 whole entry, looked up): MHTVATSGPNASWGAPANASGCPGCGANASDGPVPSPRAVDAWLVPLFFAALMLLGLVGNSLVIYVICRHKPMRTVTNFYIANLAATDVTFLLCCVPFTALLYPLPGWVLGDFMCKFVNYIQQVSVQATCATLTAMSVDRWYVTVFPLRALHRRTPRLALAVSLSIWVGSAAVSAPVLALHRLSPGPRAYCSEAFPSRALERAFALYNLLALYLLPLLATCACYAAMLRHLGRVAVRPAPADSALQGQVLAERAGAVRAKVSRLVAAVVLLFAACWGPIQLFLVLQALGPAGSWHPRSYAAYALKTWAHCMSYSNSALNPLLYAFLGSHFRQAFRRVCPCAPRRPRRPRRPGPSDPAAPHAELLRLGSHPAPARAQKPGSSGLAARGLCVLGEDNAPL
# 5-hydroxytryptamine receptor 2A (Homo sapiens), sequence (P28223 whole entry, looked up): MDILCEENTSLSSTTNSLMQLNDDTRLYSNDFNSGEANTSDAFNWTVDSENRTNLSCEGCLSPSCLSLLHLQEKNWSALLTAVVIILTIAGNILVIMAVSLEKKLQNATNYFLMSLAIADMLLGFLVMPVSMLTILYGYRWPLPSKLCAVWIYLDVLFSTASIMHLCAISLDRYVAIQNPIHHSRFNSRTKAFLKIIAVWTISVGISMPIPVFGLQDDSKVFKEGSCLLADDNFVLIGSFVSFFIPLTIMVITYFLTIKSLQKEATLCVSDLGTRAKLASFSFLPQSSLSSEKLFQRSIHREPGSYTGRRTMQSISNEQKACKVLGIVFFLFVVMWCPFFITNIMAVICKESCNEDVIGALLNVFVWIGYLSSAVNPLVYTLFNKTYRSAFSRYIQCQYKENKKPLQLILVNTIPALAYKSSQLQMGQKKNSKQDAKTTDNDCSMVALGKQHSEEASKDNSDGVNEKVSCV
# Gonadotropin-releasing hormone receptor (Homo sapiens), sequence (P30968 whole entry, looked up): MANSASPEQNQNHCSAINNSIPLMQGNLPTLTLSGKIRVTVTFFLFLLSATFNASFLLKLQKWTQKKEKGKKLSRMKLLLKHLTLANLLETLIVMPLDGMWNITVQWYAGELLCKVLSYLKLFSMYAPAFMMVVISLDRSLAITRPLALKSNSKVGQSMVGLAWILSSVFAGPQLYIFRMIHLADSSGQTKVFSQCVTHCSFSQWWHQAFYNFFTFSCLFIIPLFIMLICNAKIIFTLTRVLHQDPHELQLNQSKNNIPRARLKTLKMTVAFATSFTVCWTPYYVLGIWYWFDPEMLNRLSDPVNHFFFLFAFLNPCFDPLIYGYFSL
Structure (SMILES),Potency [1],Potency [2],Potency [3],Potency [4],Potency [5],Potency [6],Potency [7],Potency [8],Potency [9],Potency [10],Potency [11],Potency [12],Potency [13],Potency [14],Potency [15],Potency [16],Potency [17],Potency [18],Potency [19],Potency [20]
COC(=O)c1cc(S(N)(=O)=O)ccc1OC,inactive,inactive,inactive,inactive,inactive,inactive,inactive,inactive,inactive,inactive,inactive,inactive,inactive,inactive,inactive,inactive,inactive,–,–,–
O=Nc1ccc(Nc2ccccc2)cc1,27.4 µM (active),9.74 µM (active) and 24.3 µM (active),inactive,inactive,inactive,inactive,inactive,40.8 µM (active),inactive,43.4 µM (active),0.391 µM (active),inactive,inactive,–,–,–,inactive,844 nM (active) and 5.3 µM (active),54.5 µM (active),–
CCC(=O)c1ccc(O)cc1,inactive,inactive,inactive,inactive,inactive,inactive,inactive,inactive,inactive,–,inactive,inactive,inactive,inactive,inactive,inactive,inactive,inactive,inactive,–
c1ccc(CNc2ncnc3c2ncn3C2CCCCO2)cc1 (centres undefined),inactive,1.72 µM (active),inactive,inactive,inactive,inactive,inactive,inactive,inactive,inactive,inactive,–,inactive,inactive,inactive,inactive,inactive,inactive,inactive,–
CCCCCC/C=C/C(=O)OC,inactive,inactive,inactive,inactive,inactive,inactive,inactive,inactive,inactive,inactive,inactive,–,inactive,inactive,inactive,inactive,inactive,inactive,inactive,–
Cc1ccc(O)c([N+](=O)[O-])c1,inactive,inactive,inactive,inactive,inactive,inactive,inactive,inactive,inactive,inactive,inactive,–,inactive,inactive,inactive,–,inactive,inactive,inactive,–
CC(O)Cn1cnc2c1c(=O)n(C)c(=O)n2C (centres undefined),inactive,inactive,inactive,inactive,inactive,inactive,inactive,inactive,inactive,–,inactive,inactive,inactive,–,inactive,inactive,inactive,inactive,inactive,–
C[C@@H]1CCC[C@H](C)N1,inactive,inactive,inactive,inactive,inactive,inactive,inactive,inactive,–,inactive,inactive,–,inactive,inactive,inactive,inactive,–,–,–,–
CC(=O)OC/C=C/c1ccccc1,inactive,inactive,inactive,inactive,inactive,inactive,–,inactive,inactive,inactive,inactive,inactive,inactive,inactive,inactive,inactive,inactive,inactive,inactive,inactive
C=C(C)[C@@H]1CC[C@@H](C)C[C@@H]1O,inactive,inactive,inactive,inactive,inactive,inactive,–,inactive,inactive,inactive,inactive,–,inactive,inactive,inactive,inactive,inactive,inactive,–,inactive
CC(C)=C1CC[C@@H](C)CC1=O,inactive,inactive,inactive,inactive,inactive,inactive,–,inactive,inactive,inactive,inactive,inactive,inactive,inactive,inactive,inactive,inactive,inactive,inactive,inactive
CN(C)CCOC(c1ccc(Cl)cc1)c1ccccn1 (centres undefined),inactive,inactive,inactive,inactive,inactive,inactive,–,inactive,inactive,inactive,inactive,4.6 µM (active),inactive,inactive,inactive,inactive,inactive,inactive,–,inactive
CC/C=C\CCOC(=O)CC,inactive,inactive,inactive,inactive,inactive,inactive,–,inactive,inactive,inactive,inactive,inactive,inactive,inactive,inactive,inactive,inactive,inactive,inactive,inactive
C=CCc1cc(OC)c(O)c(C(=O)NCCO)c1,inactive,inactive,inactive,inactive,inactive,inactive,–,inactive,inactive,inactive,inactive,inactive,inactive,inactive,inactive,inactive,–,inactive,inactive,inactive
Cc1cccc(S(=O)(=O)O)c1C,inactive,inactive,inactive,inactive,inactive,inactive,–,inactive,inactive,inactive,inactive,inactive,inactive,inactive,inactive,inactive,inactive,inactive,inactive,inactive
